# Screening results as filed in PubChem.
# Shown are actives, neighbours in structure and some others; about 14% of the full set was active somewhere.
# CHX counter: Cycloheximide Counterscreen for Small Molecule Inhibitors of Shiga Toxin; cell reporter, cycloheximide protein synthesis inhibition counterscreen; max response, %; 12% of 300,000 active; AID 2314, 2010; in the data active = max response mostly above about 13%, no sharp cut-off; inactive = mostly below about 14%; note: read at 38.3 µM for the half of the compounds with a filed dose; 0% is about no effect
# FBPA Giardia inh: qHTS Assay for Inhibitors of Fructose-1,6-bisphosphate Aldolase from Giardia Lamblia; purified Giardia FBPA; Potency, µM (highest dose often 59.6 µM), without a hit: at the highest dose activity, negative = inhibition, usual class: inhibitors; 0.71% of 290,000 active; note: potency is the fitted concentration of half-maximal effect; % is set by controls: 0 for no effect and ±100 for the full control effect; nearly all actives have a fitted effect of over 55% in size
#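 Giardia FBPA (40 nM reagent) was preincubated 10 min at RT with compound (up to 57.5 uM final), then substrate plus GAPDH/TPI/NAD/arsenate coupling system with diaphorase/resazurin was added; resorufin fluorescence (525/598 nm) was read after 20 min.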
# Shiga toxin inh: A qHTS for Small Molecule Inhibitors of Shiga Toxin. Vero cells, Shiga toxin protein synthesis inhibition reporter. inhibition, % at 38.7 µM. 9.2% of 290,000 active. AID 2315, 2010; in the data active = inhibition mostly above about 28%, no sharp cut-off; inactive = mostly below about 43%; note: 0% is about no effect
# NS1 inh: qHTS Assay for Inhibitors of Influenza NS1 Protein Function; Potency, µM (doses to about 46.1 µM), for the others: top-dose activity, positive = more growth; 0.4% of 270,000 active; calls by dose curve; note: potency is the fitted concentration of half-maximal effect; actives are rising curves; nearly all actives have a fitted effect of over 50% in size
#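 Growth recovery, yeast-based: influenza A NS1 expressed in S. cerevisiae causes slow growth, and suppressors are detected by OD600. The parent strain without NS1 is used as positive control.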
# LmPK inh: qHTS Assay for Inhibitors of Leishmania Mexicana Pyruvate Kinase (LmPK); Q27686; purified LmPK, Kinase-Glo ATP luminescence, 1 h; Potency, µM (highest dose often 57.5 µM), for inactives: at the top dose activity change, negative = inhibition, hits mostly inhibitors; 0.37% of 290,000 active; AID 1721, 2009; note: potency is the fitted concentration of half-maximal effect; % is set by controls: 0 for no effect and ±100 for the full control effect
# Target sequence (Q27686 whole entry, looked up): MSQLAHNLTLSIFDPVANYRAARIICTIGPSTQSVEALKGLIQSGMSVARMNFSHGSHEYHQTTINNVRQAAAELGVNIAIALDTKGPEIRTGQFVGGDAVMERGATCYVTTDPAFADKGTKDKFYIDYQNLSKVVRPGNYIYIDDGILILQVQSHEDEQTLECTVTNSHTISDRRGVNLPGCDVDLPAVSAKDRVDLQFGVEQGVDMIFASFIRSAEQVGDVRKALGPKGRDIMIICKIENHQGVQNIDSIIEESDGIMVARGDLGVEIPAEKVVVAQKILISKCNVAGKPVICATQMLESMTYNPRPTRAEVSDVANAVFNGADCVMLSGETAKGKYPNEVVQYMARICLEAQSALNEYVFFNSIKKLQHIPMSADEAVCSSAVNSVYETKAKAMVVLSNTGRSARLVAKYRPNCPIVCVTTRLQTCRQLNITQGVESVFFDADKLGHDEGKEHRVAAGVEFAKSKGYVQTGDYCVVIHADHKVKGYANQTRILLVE
#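 Purified LmPK (0.1 nM) converted ADP (0.1 mM) to ATP with PEP (0.5 mM) in imidazole buffer pH 7.2 with KCl and MgCl2, 1 h at room temperature. ATP was read by Kinase-Glo luminescence; data normalized to uninhibited and no-enzyme controls.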
# Starred values were filed as active, the others as inactive; ? = inconclusive; . = no result shown; + = active, no number; [ ] = remark or other dose. Unless noted, calls come from the whole dose curve; as a rule, active = well fitted curve in the direction sought with a large enough effect; inconclusive = small, poorly fitted or top-dose-only effect, or another doubt; inactive = no such curve, though single readings can be large; an effect the other way counts as inactive or inconclusive.
SMILES,CHX counter,FBPA Giardia inh,Shiga toxin inh,NS1 inh,LmPK inh
Cc1cc(NC(=O)c2ccccc2)ccc1NC(=O)Cc1ccccc1,-1.7,0.9%,.,10.0%,-4.6%
CCCCNC(=O)Nc1ccc(Br)cn1,36.1*,3.7%,30.9*,-81.7%,-1.1%
Cc1cc(=O)n2[nH]c(-c3ccc(F)cc3)cc2n1,25.0*,7.0%,51.0*,-8.4%,-5.1%
COCCC1CCCCN1C(=O)c1cc(COc2cccc(C(C)=O)c2)on1 (stereo not given),33.6*,.,76.3*,-15.7%,-5.7%
C/C(=N\NC(=O)CCC(=O)NCc1ccccc1)c1ccco1,10.5,.,12.6,-1.6%,-11.0%
O=C(/C=C/c1ccc2c(c1)OCO2)Nc1nc(-c2ccccc2)cs1,2.1,-9.9%,38.8,-3.9%,0.7%
COc1ccc(-c2c(C)c3ccc(O)cc3oc2=O)cc1OC,0.9,20.5%,8.4,0.9%,8.0%
O=C(/C=C/c1cccs1)Nc1scc(-c2ccccc2)c1C(=O)O,44.2*,?,91.5*,.,-2.2%[11.5 µM]
Cc1cc(=O)n2[nH]c(-c3ccc(Cl)cc3)cc2n1,35.6*,1.7%,81.7*,1.4%,4.3%
CCOC(=O)[C@H](Cc1ccc(O)cc1)NC(=O)c1ccccc1,-2.7,-0.8%,14.7,.,.
Nc1ncnc2c1ncn2CCCCC(=O)O,.,.,.,0.0%,.
Fc1ccccc1-c1nc2ccccc2[nH]1,39.1*,-25.7%,111.2*,-34.4%,?
CCC(CC)c1nnc(NC(=O)CCc2ccccc2OC)s1,-4.2,1.9%,-12.2,10.2%,-2.7%
FC(F)(F)c1ccc(Cl)c(-n2c(Cc3cccs3)n[nH]c2=S)c1,8.1,-4.0%,16.1,?,8.91µM*
O=C(NC1CCN(c2ncccn2)CC1)c1ccccc1F,5.1,3.2%,-20.5,1.8%,3.4%
Cc1cccc(COc2ncnc3nc[nH]c23)c1,14.7,0.4%,35.2*,0.7%,-5.9%
COc1cccc(-c2ccc3ncnc(NCCNC(C)=O)c3c2)c1,.,1.6%,.,.,.
COc1ccc(OC)c(NC(=O)C(=S)NC2CCCCC2)c1,10.7,-6.1%,1.1,-7.9%,1.1%
CCOC(=O)c1c(C=O)c2sc(C)cc2n1C,22.1*,0.4%,58.8,.,-8.5%
CN1CCN(NC(=O)Nc2ccc(Br)cc2Cl)CC1,16.1*,12.3%,38.1,0.8%,3.7%
COc1ccc2nc(SCC(=O)/C(C#N)=C(\C)N)[nH]c2c1,46.6*,0.7%,96.8*,9.8%,-3.7%
N#C/C(=C\c1cccnc1)c1ccc(Br)cc1,47.3*,4.2%,43.7,-41.6%,3.1%
c1cc2cc(-c3c(-c4ccc5c(c4)OCO5)noc3-c3ccsc3)ccc2[nH]1,39.3*,-0.8%,49.9*,8.1%,0.1%
COc1ccc(-c2nn(-c3ccccc3)cc2CNC(=O)c2cccc([N+](=O)[O-])c2)cc1,15.1*,-4.6%,12.3,8.3%,1.1%
Cc1cc(=O)n2[nH]c(C)c(-c3ccc(Cl)cc3)c2n1,0.6,-13.1%,2.4,4.9%,0.6%
SMILES,CHX counter,FBPA Giardia inh,Shiga toxin inh,NS1 inh,LmPK inh
COc1ccc(-c2cc3nc(C)cc(NCCO)n3n2)cc1,22.4*,-18.2%,23.8,-4.3%,-15.8%
O=C(OCc1ccccc1)N1CCOCCN(C(=O)OCc2ccccc2)CCOCC1,-1.7,3.0%,1.4,3.2%,-1.1%
CCNc1oc(/C=C/c2ccc(OCC)cc2)nc1C#N,15.7*,-21.6%,38.2*,-6.6%,-4.8%
CCCCc1ccc(NC(=O)Nc2cnccn2)cc1,23.0*,-4.9%,50.0*,-34.4%,-6.9%
Nc1ccc(S(=O)(=O)Nc2nccc(/C=C/c3ccc(Cl)cc3Cl)n2)cc1,0.4,3.3%,31.4,8.7%,-0.7%
COCCNC(=O)COC(=O)CSCc1nc2ccccc2s1,3.0,0.0%,36.6,0.2%,1.0%
CC(=O)Nc1ccc2c(c1)C(=O)c1ccccc1C2=O,51.1*,-4.3%,83.6*,-71.0%,-5.2%
CCCCNC(=O)c1nn2cc(Br)cnc2c1Br,23.1*,1.7%,22.2,.,9.4%
CSc1ccc(/C=C/c2cc(=O)c3ccccc3[nH]2)cc1,15.4*,-5.4%,74.0*,-12.0%,1.0%
Cc1ccccc1-n1c(Cc2cccs2)n[nH]c1=S,-2.6,-3.7%,-8.3,-5.9%,8.91µM*
O=C(O)CCC1CCCC1,-2.7,4.1%,-10.6,.,.
Cc1cc(NC(=O)OC2CCCCC2)ccc1[N+](=O)[O-],54.6*,-8.3%,122.7*,4.8%,0.0%
O=C(NNc1ccc([N+](=O)[O-])cc1)C1C2CCCCC21 (stereo not given),-4.1,-0.1%,-10.6,-11.1%,-1.0%
O=C(O)c1cc(=O)[nH]c(=S)[nH]1,.,.,.,0.0%,.
O=C(Nc1ccc([N+](=O)[O-])cc1)Nc1ccon1,-1.5,.,-4.9,-2.5%,-2.9%
CC(C)OCCCn1c(-c2ccco2)nc2nc3ccccc3nc21,13.2*,-6.8%,21.2,-38.1%,-1.9%
CCOc1ccc(NC(=O)C(=S)NC2CCCCC2)cc1,22.5*,1.8%,36.9,-0.5%,-0.1%
CC(=O)Nc1ccc2c(c1)OCO2,9.3,6.1%,16.5,.,2.1%
COc1ccc(C(C)=O)cc1CC(C(=O)c1ccccc1)N(C)C (stereo not given),22.2*,-0.4%,4.7,-0.6%,-1.0%
Cc1ccc(-c2noc(CCC(=O)Nc3cccc(C#N)c3)n2)cc1,33.8*,-5.4%,33.7*,-49.4%,-1.3%
O=C(NCCCN1CCCC1=O)Nc1ccc(F)c(Cl)c1,46.7*,.,46.9,2.2%,-2.7%
Cc1nnc(NC(=O)CSc2nnc3c(n2)[nH]c2ccc(Br)cc23)s1,1.0,-4.1%,-10.7,10.9%,5.5%
O=C(NCCCN1CCCC1=O)Nc1ccc(Cl)cc1Cl,15.8*,-8.0%,41.3,-3.7%,-4.7%
COc1c(C)cc(S(=O)(=O)NCc2ccccn2)c(C)c1C,-3.2,-5.9%,.,-3.5%,-4.1%
CN1CCN(c2ncc3ncc(=O)n(C[C@H]4CCCO4)c3n2)CC1,.,4.3%,.,.,.
COc1cc(/C=N/Nc2nncn2N)ccc1OCc1c(C)no[n+]1[O-],13.0*,5µM*,25.3,0.8%,0.0%
C/C(=N\NC(=O)c1ccn(C)n1)c1ccc(NC(=O)C2CCC2)cc1,27.3*,.,55.7*,-8.2%,-11.5%
O=c1cc(-c2ccccc2)nc2nc(-c3ccco3)[nH]n12,-2.5,-11.7%,4.8,0.3%,-17.9%
C/C(CC(=O)Nc1ccc([N+](=O)[O-])cc1)=N/NC(=O)C1C2CCCCC21 (stereo not given),18.8*,-0.5%,35.8,1.6%,-0.3%
